Records with an inconclusive call do not appear. Where a call stands in place of a potency, no number is given. Activity calls are given as the source filed them. Calls come from the whole dose curve; as a rule, active = well fitted curve in the direction sought with a large enough effect in the repeat runs; inconclusive = weak or mixed curves; inactive = no such curve, though single readings can be large; an effect the other way counts as inactive or inconclusive.
Potency is the fitted concentration of half-maximal effect.

One experiment is described as follows: A CellTox Green Cytotoxicity Assay to monitor cytotoxicity in HEK293 cells - 40 hour (AID 1224871). Note: nearly all actives have a fitted effect of over 45% in size. The note with it: CellTox Green fluorescence; series mostly up to 76.8 µM. An outline of the steps: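 Homogeneous no-lysis format: HEK293 cell suspension mixed with CellTox Green reagent, seeded, incubated 5 h at 37 C/5% CO2, then dosed by pintool with compound in DMSO.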
In the case of `CN1CCN(CCCN2c3ccccc3Sc3ccc(C(F)(F)F)cc32)CC1`, the Potency is 26.8 µM (active).

Take `Oc1cccc2c(O)cccc12`: the Potency entry was “inactive”.

As for `CCCC(=O)c1cc(O)c(O)cc1O`, the Potency result is “inactive”.

Regarding `O=C(N[C@H](CO)[C@H](O)c1ccc([N+](=O)[O-])cc1)C(Cl)Cl`, the Potency result was “inactive”. Same read-out and setting: as for `C=CCc1cc(S(=O)(=O)c2ccc(O)c(CC=C)c2)ccc1O`, the entry is “inactive”; as for `N#Cc1nc(Cl)c(Cl)c(Cl)c1Cl`, 1.55 µM (active). As for `c1ccc(-c2ccccc2-c2ccccc2)cc1`, the Potency entry is “inactive”. For `Nc1cccnc1N`, the Potency entry was “inactive”.

As to `COc1cc([C@@H]2c3cc4c(cc3[C@@H](O[C@@H]3O[C@@H]5CO[C@@H](C)O[C@H]5[C@H](O)[C@H]3O)[C@H]3COC(=O)[C@H]23)OCO4)cc(OC)c1O`, the Potency entry is “inactive”. Same read-out and setting: as for `CC(Cc1ccc(O)c(O)c1)C(C)Cc1ccc(O)c(O)c1` (stereo not drawn), the entry is “inactive”; as for `CCN(CCC#N)c1ccc(N=Nc2ccc([N+](=O)[O-])cc2)cc1`, “inactive”. The same measure, in the same setting: as for `O=C1OC(O)C(C(Cl)Cl)=C1Cl` (stereo not drawn), the entry is “inactive”.

Regarding `CN(C/C=C/c1ccccc1)Cc1cccc2ccccc12`, the Potency is 21.3 µM (active). With `CCN(CC)c1ccc2c(c1)Oc1cc(N(CC)CC)ccc1C21OC(=O)c2ccccc21`, the Potency was 16.9 µM (active). In the case of `NCc1cccc(C2CCN(C(=O)c3ccc(C#Cc4ccccc4F)o3)CC2)c1`, the Potency is 54.9 µM (active). Turning to `O=C1c2ccccc2C(=O)c2c(Cl)cccc21`, the Potency result was “inactive”. `CC(C)c1ccc2sc3ccccc3c(=O)c2c1`: the Potency result was “inactive”.

In the case of `CC(=O)Nc1ccc(N=Nc2cc(C)ccc2O)cc1`, the Potency result was “inactive”. Regarding `c1ccc(-c2ccc(C(c3ccccc3)n3ccnc3)cc2)cc1` (stereo not drawn), the Potency result was “inactive”. Take `O=C(Cl)c1ccc(Cl)cc1Cl`: the Potency was 49 µM (active).

The nature of another experiment: qHTS RealTime-Glo MT Cell Viability Assay in HEK293 cells - 16 hour (AID 1224872). Note: nearly all actives have a fitted effect of over 50% in size. As to conditions: RealTime-Glo luminescence; series mostly up to 76.8 µM. An outline of the steps:
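Assay medium contained NanoLuc luciferase plus cell-permeant prosubstrate, added with HEK293 cells at 600 cells/well. After 5 h at 37 C/5% CO2 compounds were added; plates stayed at 37 C for 40 h with serial luminescence reads.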
(In general: Quantitative high-throughput screening tests each substance at several concentrations.)
Regarding `CN1CCN(CCCN2c3ccccc3Sc3ccc(C(F)(F)F)cc32)CC1`, the Potency was 21.3 µM (active). In the case of `N#Cc1ccc(C/C(=N/NC(=O)Nc2ccc(OC(F)(F)F)cc2)c2cccc(C(F)(F)F)c2)cc1`, the Potency result is “inactive”.

Turning to `CCCC(=O)c1cc(O)c(O)cc1O`, the Potency result was “inactive”. With `CC(C=O)c1ccccc1` (stereo not drawn), the Potency entry was “inactive”. On the same count and under the same terms, the value for `C=CCc1cc(S(=O)(=O)c2ccc(O)c(CC=C)c2)ccc1O` was 27.5 µM (active); that for `N#Cc1nc(Cl)c(Cl)c(Cl)c1Cl` was 2.45 µM (active); that for `c1ccc(-c2ccccc2-c2ccccc2)cc1` was “inactive”. The same measure, in the same setting: as for `CC(Cc1ccc(O)c(O)c1)C(C)Cc1ccc(O)c(O)c1` (stereo not drawn), the figure is 49 µM (active); as for `CCN(CCC#N)c1ccc(N=Nc2ccc([N+](=O)[O-])cc2)cc1`, “inactive”.

Consider `Nc1ccc(Oc2cccc(Oc3ccc(N)cc3)c2)cc1`, for which the Potency entry was “inactive”. Still for that read-out and setting: as for `CN(C/C=C/c1ccccc1)Cc1cccc2ccccc12`, the entry is “inactive”; as for `CSc1nnc(C(C)(C)C)c(=O)[nH]1`, “inactive”; as for `NCc1cccc(C2CCN(C(=O)c3ccc(C#Cc4ccccc4F)o3)CC2)c1`, 49 µM (active). On the same count and under the same terms, the value for `COc1cc(/C=C/C(=O)CC(=O)/C=C/c2ccc(O)c(OC)c2)ccc1O` was 24.7 µM (active); that for `Cc1ccc(Cl)c(N)c1Cl` was “inactive”; that for `CC1=C(/C=C/C(C)=C/C=C/C(C)=C\C(=O)O)C(C)(C)CCC1` was “inactive”. The same measure, in the same setting: the value for `CCCCCCCCCCCCCCCCCCNC(=O)OC1CCN(C(=O)OC[C@H](COC(=O)N(Cc2cccc[n+]2CC)C(=O)c2ccccc2OC)OC)CC1` was 21.3 µM (active); that for `CC/C=C\C/C=C\C/C=C\CCCCCCCC(=O)OC` was “inactive”; that for `CC(=O)Nc1ccc(N=Nc2cc(C)ccc2O)cc1` was “inactive”.

A further experiment can be described thus: qHTS RealTime-Glo MT Cell Viability Assay in HepG2 cells - 8 hour (AID 1224873). Note: nearly all actives have a fitted effect of over 55% in size. The note with it: RealTime-Glo luminescence; series mostly up to 76.8 µM. An outline of the steps: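 HepG2 cells mixed with RealTime-Glo MT reagents (NanoLuc plus cell-permeant prosubstrate) were seeded at 600 cells/well, incubated 5 h at 37 C/5% CO2, then pinned with compounds in DMSO; nonlytic luminescence tracked viability during 40 h treatment.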
Turning to `N#Cc1ccc(C/C(=N/NC(=O)Nc2ccc(OC(F)(F)F)cc2)c2cccc(C(F)(F)F)c2)cc1`, the Potency entry is “inactive”. On to `Oc1cccc2c(O)cccc12`, for which the Potency entry was “inactive”. The same measure, in the same setting: as for `CCCC(=O)c1cc(O)c(O)cc1O`, the entry is “inactive”; as for `CC(C=O)c1ccccc1` (stereo not drawn), “inactive”; as for `O=C(N[C@H](CO)[C@H](O)c1ccc([N+](=O)[O-])cc1)C(Cl)Cl`, “inactive”. Take `c1ccc(-c2ccccc2-c2ccccc2)cc1`: the Potency entry is “inactive”.

Take `Nc1cccnc1N`: the Potency result was “inactive”.

With `COc1cc([C@@H]2c3cc4c(cc3[C@@H](O[C@@H]3O[C@@H]5CO[C@@H](C)O[C@H]5[C@H](O)[C@H]3O)[C@H]3COC(=O)[C@H]23)OCO4)cc(OC)c1O`, the Potency entry is “inactive”. For the compound `CC(Cc1ccc(O)c(O)c1)C(C)Cc1ccc(O)c(O)c1` (stereo not drawn), the Potency is 43.6 µM (active).

Regarding `CCN(CCC#N)c1ccc(N=Nc2ccc([N+](=O)[O-])cc2)cc1`, the Potency entry is “inactive”. Same read-out and setting: the value for `CN1CCN(CCCN2c3ccccc3Sc3ccc(Cl)cc32)CC1` was “inactive”; that for `O=C1OC(O)C(C(Cl)Cl)=C1Cl` (stereo not drawn) was “inactive”; that for `C1=CCCC1` was “inactive”. On the same count and under the same terms, the value for `Nc1ccc(Oc2cccc(Oc3ccc(N)cc3)c2)cc1` was “inactive”. The same measure, in the same setting: as for `Cc1ccc(C2OC[C@@H]3OC(c4ccc(C)cc4)O[C@H]([C@H](O)CO)[C@@H]3O2)cc1` (stereo partly drawn), the entry is “inactive”; as for `CN1CC[C@H](c2c(O)cc(O)c3c(=O)cc(-c4ccccc4Cl)oc23)[C@H](O)C1`, “inactive”. Turning to `CSc1nnc(C(C)(C)C)c(=O)[nH]1`, the Potency result is “inactive”.

Take `CCN(CC)c1ccc2c(c1)Oc1cc(N(CC)CC)ccc1C21OC(=O)c2ccccc21`: the Potency entry is “inactive”. As to `NCc1cccc(C2CCN(C(=O)c3ccc(C#Cc4ccccc4F)o3)CC2)c1`, the Potency is 49 µM (active).

For the compound `O=C1c2ccccc2C(=O)c2c(Cl)cccc21`, the Potency result is “inactive”.

As to `Cc1ccc(Cl)c(N)c1Cl`, the Potency result is “inactive”. The same measure, in the same setting: as for `CC1=C(/C=C/C(C)=C/C=C/C(C)=C\C(=O)O)C(C)(C)CCC1`, the entry is “inactive”. As for `CC(C)c1ccc2sc3ccccc3c(=O)c2c1`, the Potency result is “inactive”.

For the compound `CC/C=C\C/C=C\C/C=C\CCCCCCCC(=O)OC`, the Potency result was “inactive”. As for `CC(=O)Nc1ccc(N=Nc2cc(C)ccc2O)cc1`, the Potency result is “inactive”. Same read-out and setting: as for `c1ccc(-c2ccc(C(c3ccccc3)n3ccnc3)cc2)cc1` (stereo not drawn), the entry is “inactive”; as for `C=CC(=O)OCC(Br)CBr` (stereo not drawn), “inactive”; as for `CCCCC/C=C\C=C\C(=O)OCC`, “inactive”. As to `O=C(Cl)c1ccc(Cl)cc1Cl`, the Potency entry is “inactive”.

The record behind these values is PubChem BioAssay (Tox21).
